Assay results: article PMC7862700, “An all-to-all approach to the identification of sequence-specific readers for epigenetic DNA modifications on cytosine”

Assays:
Assay in all cases: DAPPL (digital affinity profiling via proximity ligation, sequencing); 10 mM Tris-HCl pH 7.5, 50 mM NaCl, 1 mM DTT, 4% glycerol, room temperature, 30 min; GST-TFs on glutathione beads, 16-mer random dsDNA library, 0.1% formaldehyde crosslink after washing; high values mean tight binding
FLI1 = target: T1, FLI1 (Homo sapiens, UniProt Q01543 1-452); details: protein: recombinant; tags: N-terminal GST; dsDNA, one strand shown
T1 sequence: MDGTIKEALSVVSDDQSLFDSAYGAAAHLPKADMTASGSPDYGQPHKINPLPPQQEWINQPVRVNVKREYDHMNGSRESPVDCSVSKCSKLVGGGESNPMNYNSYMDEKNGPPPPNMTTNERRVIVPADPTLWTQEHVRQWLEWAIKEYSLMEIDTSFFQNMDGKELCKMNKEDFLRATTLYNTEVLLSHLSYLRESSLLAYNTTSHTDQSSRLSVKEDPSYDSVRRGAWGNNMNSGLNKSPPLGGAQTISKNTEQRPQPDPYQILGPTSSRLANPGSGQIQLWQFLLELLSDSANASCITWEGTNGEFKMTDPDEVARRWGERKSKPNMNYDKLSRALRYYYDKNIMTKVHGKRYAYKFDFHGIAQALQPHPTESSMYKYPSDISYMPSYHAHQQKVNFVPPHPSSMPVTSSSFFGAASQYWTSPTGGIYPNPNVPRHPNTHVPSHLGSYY
In short: (§1)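 Human transcription factors fused to GST were expressed in yeast, captured on glutathione beads, given DNA barcodes and pooled with a GST-only negative control. Pools were incubated with 200 nmole of a 16-mer random double-stranded DNA library in Tris/NaCl/DTT/glycerol buffer at room temperature for 30 min. They were then washed, crosslinked with 0.1% formaldehyde, proximity-ligated (BsaI/T4 ligase, 1 h, 37 °C), PCR-amplified and sequenced on an Illumina NextSeq500. Binding signal is each 6-mer's read frequency for a factor divided by its frequency for the GST control.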

ELK1 = target: T2, ELK1 (Homo sapiens, UniProt P19419 1-428); details: protein: recombinant; tags: N-terminal GST; dsDNA, one strand shown
T2 sequence: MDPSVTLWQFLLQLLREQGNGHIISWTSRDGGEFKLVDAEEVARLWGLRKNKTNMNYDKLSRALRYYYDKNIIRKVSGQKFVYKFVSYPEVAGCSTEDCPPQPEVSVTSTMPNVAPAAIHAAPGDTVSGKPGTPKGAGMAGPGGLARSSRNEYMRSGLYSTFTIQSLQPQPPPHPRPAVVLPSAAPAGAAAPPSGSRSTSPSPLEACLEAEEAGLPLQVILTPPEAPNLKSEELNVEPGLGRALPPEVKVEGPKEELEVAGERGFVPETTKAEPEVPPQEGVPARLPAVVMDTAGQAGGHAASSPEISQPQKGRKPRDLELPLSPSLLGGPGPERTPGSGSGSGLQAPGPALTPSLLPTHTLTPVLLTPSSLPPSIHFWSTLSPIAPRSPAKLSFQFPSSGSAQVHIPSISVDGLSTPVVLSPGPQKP
In short: as §1

GABPA = target: T3, GABPA (Homo sapiens, UniProt Q06546 1-454); details: protein: recombinant; tags: N-terminal GST; dsDNA, one strand shown
T3 sequence: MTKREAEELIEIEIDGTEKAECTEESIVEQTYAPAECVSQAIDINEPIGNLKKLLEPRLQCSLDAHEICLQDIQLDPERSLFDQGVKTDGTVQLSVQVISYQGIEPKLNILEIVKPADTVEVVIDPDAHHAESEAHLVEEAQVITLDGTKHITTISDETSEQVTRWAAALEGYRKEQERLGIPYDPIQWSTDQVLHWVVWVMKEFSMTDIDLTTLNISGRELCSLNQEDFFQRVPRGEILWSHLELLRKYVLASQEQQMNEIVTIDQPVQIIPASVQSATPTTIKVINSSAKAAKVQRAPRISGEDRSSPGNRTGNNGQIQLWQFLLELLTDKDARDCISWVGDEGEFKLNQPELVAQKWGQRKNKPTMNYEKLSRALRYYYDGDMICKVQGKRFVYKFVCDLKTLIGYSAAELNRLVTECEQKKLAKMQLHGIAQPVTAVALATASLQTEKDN
In short: as §1

ERG = target: T4, ERG (Homo sapiens, UniProt P11308 1-479); details: protein: recombinant; tags: N-terminal GST; dsDNA, one strand shown
T4 sequence: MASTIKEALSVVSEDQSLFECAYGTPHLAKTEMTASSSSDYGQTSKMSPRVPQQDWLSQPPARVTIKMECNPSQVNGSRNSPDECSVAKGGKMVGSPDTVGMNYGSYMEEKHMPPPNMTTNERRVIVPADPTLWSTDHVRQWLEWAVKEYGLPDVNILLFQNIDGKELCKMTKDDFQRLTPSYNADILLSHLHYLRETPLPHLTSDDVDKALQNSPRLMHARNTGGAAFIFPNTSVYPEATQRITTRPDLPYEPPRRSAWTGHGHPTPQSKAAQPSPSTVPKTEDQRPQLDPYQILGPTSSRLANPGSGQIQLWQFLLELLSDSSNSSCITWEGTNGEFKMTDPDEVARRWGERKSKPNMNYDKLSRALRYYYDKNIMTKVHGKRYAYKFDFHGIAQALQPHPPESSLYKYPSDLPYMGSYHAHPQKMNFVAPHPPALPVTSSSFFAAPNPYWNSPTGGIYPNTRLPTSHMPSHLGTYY
In short: as §1

ELF1 = ELF1 (Homo sapiens, UniProt P32519 1-619); details: protein: recombinant; tags: N-terminal GST; dsDNA, one strand shown
Chain of ELF1 (P32519 whole entry): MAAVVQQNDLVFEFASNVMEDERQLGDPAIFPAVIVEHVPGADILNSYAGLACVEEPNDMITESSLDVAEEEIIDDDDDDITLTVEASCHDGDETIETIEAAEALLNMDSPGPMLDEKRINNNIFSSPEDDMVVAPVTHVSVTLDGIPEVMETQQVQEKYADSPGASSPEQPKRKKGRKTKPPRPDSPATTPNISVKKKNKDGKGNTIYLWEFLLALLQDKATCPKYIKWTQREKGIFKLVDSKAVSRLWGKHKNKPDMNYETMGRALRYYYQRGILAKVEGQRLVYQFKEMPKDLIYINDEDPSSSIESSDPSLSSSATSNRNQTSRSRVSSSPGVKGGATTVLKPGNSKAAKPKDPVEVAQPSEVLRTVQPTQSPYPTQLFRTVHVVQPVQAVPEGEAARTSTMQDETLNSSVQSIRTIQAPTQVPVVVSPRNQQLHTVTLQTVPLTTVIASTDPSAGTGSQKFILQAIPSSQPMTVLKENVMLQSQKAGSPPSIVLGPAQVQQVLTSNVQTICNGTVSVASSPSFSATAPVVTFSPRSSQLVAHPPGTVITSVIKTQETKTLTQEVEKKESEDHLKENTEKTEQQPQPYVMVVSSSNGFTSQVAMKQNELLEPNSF
In short: as §1

EHF = target: T5, EHF (Homo sapiens, UniProt Q9NZC4 1-300); details: protein: recombinant; tags: N-terminal GST; dsDNA, one strand shown
T5 sequence: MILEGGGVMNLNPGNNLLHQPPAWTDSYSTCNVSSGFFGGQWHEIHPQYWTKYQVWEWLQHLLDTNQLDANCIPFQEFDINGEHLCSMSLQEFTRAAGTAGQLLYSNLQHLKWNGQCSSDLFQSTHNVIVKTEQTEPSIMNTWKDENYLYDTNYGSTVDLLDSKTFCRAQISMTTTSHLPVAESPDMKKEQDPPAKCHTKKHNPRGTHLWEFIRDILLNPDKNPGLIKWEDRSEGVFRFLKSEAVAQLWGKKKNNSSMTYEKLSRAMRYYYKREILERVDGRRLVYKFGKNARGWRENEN
In short: as §1

SPI1 = SPI1 (Homo sapiens, UniProt P17947 1-270); details: protein: recombinant; tags: N-terminal GST; dsDNA, one strand shown
In short: as §1

SPIB = SPIB (Homo sapiens, UniProt Q01892 1-262); details: protein: recombinant; tags: N-terminal GST; dsDNA, one strand shown
Chain of SPIB (Q01892 whole entry): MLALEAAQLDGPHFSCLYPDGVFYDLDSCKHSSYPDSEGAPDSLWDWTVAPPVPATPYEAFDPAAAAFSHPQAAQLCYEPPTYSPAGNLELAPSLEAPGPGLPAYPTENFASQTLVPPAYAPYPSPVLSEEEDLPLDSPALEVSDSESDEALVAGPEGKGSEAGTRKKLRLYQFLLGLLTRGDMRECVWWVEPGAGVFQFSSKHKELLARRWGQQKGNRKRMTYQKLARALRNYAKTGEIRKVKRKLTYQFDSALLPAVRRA
In short: as §1

ELK3 = target: T6, ELK3 (Homo sapiens, UniProt P41970 1-407); details: protein: recombinant; tags: N-terminal GST; dsDNA, one strand shown
T6 sequence: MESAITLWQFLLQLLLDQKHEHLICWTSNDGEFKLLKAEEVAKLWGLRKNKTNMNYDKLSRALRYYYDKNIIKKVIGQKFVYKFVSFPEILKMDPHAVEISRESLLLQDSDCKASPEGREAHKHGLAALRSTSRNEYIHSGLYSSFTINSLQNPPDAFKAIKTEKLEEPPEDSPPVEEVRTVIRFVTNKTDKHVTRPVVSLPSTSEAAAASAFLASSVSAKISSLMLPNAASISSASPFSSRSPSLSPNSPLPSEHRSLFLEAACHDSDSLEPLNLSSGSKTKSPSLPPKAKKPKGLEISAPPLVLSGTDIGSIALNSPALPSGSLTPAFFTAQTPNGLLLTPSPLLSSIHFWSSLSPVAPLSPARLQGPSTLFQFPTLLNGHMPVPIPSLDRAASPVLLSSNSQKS
In short: as §1

FEV = target: T7, FEV (Homo sapiens, UniProt Q99581 1-238); details: protein: recombinant; tags: N-terminal GST; dsDNA, one strand shown
T7 sequence: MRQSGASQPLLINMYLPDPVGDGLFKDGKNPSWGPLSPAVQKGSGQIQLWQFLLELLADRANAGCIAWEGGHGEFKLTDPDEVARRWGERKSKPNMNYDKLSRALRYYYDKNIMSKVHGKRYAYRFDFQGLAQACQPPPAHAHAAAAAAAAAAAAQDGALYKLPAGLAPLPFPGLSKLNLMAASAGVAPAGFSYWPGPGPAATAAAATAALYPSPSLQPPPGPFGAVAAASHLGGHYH
In short: as §1

ETV5 = ETV5 (Homo sapiens, UniProt P41161 1-510); details: protein: recombinant; tags: N-terminal GST; dsDNA, one strand shown
Chain of ETV5 (P41161 whole entry): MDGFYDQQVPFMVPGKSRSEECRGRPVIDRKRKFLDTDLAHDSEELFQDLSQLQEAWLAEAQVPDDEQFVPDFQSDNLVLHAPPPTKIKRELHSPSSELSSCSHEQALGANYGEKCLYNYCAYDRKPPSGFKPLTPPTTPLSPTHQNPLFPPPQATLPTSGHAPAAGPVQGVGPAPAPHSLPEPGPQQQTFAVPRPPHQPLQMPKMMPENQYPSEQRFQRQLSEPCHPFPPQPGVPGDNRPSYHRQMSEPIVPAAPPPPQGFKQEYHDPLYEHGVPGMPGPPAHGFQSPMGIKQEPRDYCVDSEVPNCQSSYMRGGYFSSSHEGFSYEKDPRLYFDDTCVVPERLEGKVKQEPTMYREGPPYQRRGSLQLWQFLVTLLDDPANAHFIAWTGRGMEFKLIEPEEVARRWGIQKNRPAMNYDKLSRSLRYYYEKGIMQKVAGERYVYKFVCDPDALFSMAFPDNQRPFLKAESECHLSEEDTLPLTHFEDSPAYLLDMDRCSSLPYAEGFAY
In short: as §1

HSF1 = HSF1 (Homo sapiens, UniProt Q00613 1-529); details: protein: recombinant; tags: N-terminal GST; chain copies: 3; dsDNA, one strand shown
Chain of HSF1 (Q00613 whole entry): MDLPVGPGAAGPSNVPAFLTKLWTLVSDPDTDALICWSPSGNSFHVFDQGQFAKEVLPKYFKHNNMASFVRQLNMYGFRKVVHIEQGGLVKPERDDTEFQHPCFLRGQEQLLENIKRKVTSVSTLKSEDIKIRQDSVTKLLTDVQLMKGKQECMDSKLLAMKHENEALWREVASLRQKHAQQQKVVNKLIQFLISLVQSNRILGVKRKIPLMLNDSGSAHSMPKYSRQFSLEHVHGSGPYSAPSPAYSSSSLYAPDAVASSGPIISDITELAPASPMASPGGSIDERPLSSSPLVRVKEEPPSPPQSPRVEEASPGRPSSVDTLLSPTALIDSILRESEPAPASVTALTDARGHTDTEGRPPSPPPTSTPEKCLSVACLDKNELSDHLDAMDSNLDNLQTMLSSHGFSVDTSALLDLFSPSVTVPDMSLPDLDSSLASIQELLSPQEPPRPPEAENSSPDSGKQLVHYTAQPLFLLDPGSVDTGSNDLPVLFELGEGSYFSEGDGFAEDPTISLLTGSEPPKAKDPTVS
In short: as §1

SPIC = target: T8, SPIC (Homo sapiens, UniProt Q8N5J4 1-248); details: protein: recombinant; tags: N-terminal GST; dsDNA, one strand shown
T8 sequence: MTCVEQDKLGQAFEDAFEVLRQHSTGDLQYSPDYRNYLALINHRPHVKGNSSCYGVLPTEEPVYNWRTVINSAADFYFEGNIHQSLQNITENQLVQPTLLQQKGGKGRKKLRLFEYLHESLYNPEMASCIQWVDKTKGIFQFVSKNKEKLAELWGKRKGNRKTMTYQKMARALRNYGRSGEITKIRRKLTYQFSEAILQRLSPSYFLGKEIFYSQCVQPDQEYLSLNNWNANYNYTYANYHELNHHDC
In short: as §1

ELF4 = ELF4 (Homo sapiens, UniProt Q99607 1-663); details: protein: recombinant; tags: N-terminal GST; dsDNA, one strand shown
Chain of ELF4 (Q99607 whole entry): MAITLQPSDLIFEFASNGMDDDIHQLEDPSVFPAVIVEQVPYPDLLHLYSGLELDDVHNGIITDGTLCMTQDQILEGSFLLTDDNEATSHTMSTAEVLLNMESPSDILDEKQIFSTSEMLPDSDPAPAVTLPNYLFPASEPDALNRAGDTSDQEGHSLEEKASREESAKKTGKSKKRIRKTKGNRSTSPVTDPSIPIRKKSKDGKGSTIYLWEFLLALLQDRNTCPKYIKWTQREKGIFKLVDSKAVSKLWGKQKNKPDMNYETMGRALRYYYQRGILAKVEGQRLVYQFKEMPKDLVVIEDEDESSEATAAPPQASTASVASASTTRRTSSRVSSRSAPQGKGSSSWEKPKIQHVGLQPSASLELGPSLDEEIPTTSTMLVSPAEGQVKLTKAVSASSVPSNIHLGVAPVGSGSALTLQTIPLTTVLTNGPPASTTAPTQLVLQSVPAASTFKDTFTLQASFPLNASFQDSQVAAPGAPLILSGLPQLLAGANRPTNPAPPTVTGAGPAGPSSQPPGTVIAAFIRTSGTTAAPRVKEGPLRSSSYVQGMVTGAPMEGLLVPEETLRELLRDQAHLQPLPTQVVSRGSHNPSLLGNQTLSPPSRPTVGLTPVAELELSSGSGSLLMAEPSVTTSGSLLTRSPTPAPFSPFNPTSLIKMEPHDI
In short: as §1

ELK4 = target: T9, ELK4 (Homo sapiens, UniProt P28324-2 1-405); details: protein: recombinant; tags: N-terminal GST; dsDNA, one strand shown
T9 sequence: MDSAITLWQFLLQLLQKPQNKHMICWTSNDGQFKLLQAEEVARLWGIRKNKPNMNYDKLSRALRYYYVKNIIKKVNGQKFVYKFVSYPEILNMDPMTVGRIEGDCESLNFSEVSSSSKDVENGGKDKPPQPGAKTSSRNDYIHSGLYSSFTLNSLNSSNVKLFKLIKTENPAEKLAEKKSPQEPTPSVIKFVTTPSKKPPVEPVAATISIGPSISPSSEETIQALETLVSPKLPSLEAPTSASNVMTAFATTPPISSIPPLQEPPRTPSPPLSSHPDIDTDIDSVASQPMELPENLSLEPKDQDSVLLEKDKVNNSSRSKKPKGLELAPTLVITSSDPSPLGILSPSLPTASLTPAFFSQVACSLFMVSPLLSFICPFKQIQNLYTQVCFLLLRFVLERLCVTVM
In short: as §1

ETV2 = target: T10, ETV2 (Homo sapiens, UniProt O00321 1-342); details: protein: recombinant; tags: N-terminal GST; dsDNA, one strand shown
T10 sequence: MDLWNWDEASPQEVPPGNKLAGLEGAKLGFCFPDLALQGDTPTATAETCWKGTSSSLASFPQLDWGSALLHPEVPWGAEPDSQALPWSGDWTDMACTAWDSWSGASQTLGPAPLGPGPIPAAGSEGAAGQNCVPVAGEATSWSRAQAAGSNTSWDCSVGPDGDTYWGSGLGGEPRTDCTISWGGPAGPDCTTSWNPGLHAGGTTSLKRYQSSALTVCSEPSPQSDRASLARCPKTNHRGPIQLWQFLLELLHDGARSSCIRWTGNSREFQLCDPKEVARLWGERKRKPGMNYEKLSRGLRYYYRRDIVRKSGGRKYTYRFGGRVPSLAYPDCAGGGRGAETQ
In short: as §1

ELF3 = target: T11, ELF3 (Homo sapiens, UniProt P78545 1-371); details: protein: recombinant; tags: N-terminal GST; dsDNA, one strand shown
T11 sequence: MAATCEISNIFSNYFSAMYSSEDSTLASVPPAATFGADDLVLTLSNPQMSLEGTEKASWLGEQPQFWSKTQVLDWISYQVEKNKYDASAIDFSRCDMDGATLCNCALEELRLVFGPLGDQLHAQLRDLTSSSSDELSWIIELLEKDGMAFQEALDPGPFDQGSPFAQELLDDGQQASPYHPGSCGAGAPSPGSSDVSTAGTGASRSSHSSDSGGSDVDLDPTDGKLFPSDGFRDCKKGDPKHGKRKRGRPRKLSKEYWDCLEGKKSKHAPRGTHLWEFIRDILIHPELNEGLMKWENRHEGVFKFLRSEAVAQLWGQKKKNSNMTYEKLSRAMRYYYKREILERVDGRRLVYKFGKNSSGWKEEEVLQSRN
In short: as §1

CRX = CRX (Homo sapiens, UniProt O43186 1-299); details: protein: recombinant; tags: N-terminal GST; dsDNA, one strand shown
Chain of CRX (O43186 whole entry): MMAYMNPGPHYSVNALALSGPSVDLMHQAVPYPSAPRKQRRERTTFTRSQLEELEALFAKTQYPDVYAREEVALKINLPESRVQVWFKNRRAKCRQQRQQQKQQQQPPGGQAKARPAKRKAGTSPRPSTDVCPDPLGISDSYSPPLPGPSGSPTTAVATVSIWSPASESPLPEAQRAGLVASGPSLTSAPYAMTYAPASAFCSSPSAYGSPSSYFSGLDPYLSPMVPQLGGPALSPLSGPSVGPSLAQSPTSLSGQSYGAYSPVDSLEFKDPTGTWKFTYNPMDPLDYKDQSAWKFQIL
In short: as §1

ETV1 = ETV1 (Homo sapiens, UniProt P50549 1-477); details: protein: recombinant; tags: N-terminal GST; dsDNA, one strand shown
Chain of ETV1 (P50549 whole entry): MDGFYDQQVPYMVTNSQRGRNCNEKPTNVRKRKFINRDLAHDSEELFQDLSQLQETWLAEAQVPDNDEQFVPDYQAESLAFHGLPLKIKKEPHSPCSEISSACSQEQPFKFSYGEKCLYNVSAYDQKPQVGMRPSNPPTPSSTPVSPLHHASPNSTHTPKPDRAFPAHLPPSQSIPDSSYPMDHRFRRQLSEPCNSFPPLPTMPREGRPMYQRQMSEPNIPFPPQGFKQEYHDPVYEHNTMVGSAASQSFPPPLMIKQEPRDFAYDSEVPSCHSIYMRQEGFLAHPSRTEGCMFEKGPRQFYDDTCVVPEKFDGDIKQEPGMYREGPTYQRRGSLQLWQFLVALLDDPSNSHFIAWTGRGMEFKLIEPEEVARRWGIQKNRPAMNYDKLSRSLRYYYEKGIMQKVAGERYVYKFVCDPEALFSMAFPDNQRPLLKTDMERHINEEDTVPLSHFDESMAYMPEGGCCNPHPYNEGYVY
In short: as §1

AATCCC
binding signal (FLI1): 1.36 fold enrichment (6-mer frequency, TF over GST control) | binding signal (ELK1): 1.36 fold enrichment (6-mer frequency, TF over GST control) | binding signal (GABPA): 1.38 fold enrichment (6-mer frequency, TF over GST control) | binding signal (ERG): 1.42 fold enrichment (6-mer frequency, TF over GST control) | binding signal (ELF1): 1.35 fold enrichment (6-mer frequency, TF over GST control) | binding signal (EHF): 1.39 fold enrichment (6-mer frequency, TF over GST control) | binding signal (SPI1): 1.26 fold enrichment (6-mer frequency, TF over GST control) | binding signal (SPIB): 1.32 fold enrichment (6-mer frequency, TF over GST control) | binding signal (ELK3): 1.13 fold enrichment (6-mer frequency, TF over GST control) | binding signal (FEV): 1.41 fold enrichment (6-mer frequency, TF over GST control) | binding signal (ETV5): 1.3 fold enrichment (6-mer frequency, TF over GST control) | binding signal (HSF1): 2.47 fold enrichment (6-mer frequency, TF over GST control) | binding signal (SPIC): 1.2 fold enrichment (6-mer frequency, TF over GST control) | binding signal (ELF4): 1.33 fold enrichment (6-mer frequency, TF over GST control) | binding signal (ELK4): 1.28 fold enrichment (6-mer frequency, TF over GST control) | binding signal (ETV2): 1.37 fold enrichment (6-mer frequency, TF over GST control) | binding signal (ELF3): 1.35 fold enrichment (6-mer frequency, TF over GST control) | binding signal (CRX): 3.65 fold enrichment (6-mer frequency, TF over GST control) | binding signal (ETV1): 1.42 fold enrichment (6-mer frequency, TF over GST control)
